Common to all, as to set-up: scale not given: direction of the effect not stated beside the values
Test [1] has as its target Protein translocase subunit SecA (Escherichia coli (strain K12)) (UniProt P10408). The test is described as follows: Assay to Identify E. coli SecA ATPase Inhibitors. In kind it is functional. Conditions: 30 µM.
Test [2] deals with T1, Ubiquitin-activating enzyme e1, putative (Leishmania donovani (strain BPK282A1)) (UniProt E9BSI1).
T1 sequence (whole entry): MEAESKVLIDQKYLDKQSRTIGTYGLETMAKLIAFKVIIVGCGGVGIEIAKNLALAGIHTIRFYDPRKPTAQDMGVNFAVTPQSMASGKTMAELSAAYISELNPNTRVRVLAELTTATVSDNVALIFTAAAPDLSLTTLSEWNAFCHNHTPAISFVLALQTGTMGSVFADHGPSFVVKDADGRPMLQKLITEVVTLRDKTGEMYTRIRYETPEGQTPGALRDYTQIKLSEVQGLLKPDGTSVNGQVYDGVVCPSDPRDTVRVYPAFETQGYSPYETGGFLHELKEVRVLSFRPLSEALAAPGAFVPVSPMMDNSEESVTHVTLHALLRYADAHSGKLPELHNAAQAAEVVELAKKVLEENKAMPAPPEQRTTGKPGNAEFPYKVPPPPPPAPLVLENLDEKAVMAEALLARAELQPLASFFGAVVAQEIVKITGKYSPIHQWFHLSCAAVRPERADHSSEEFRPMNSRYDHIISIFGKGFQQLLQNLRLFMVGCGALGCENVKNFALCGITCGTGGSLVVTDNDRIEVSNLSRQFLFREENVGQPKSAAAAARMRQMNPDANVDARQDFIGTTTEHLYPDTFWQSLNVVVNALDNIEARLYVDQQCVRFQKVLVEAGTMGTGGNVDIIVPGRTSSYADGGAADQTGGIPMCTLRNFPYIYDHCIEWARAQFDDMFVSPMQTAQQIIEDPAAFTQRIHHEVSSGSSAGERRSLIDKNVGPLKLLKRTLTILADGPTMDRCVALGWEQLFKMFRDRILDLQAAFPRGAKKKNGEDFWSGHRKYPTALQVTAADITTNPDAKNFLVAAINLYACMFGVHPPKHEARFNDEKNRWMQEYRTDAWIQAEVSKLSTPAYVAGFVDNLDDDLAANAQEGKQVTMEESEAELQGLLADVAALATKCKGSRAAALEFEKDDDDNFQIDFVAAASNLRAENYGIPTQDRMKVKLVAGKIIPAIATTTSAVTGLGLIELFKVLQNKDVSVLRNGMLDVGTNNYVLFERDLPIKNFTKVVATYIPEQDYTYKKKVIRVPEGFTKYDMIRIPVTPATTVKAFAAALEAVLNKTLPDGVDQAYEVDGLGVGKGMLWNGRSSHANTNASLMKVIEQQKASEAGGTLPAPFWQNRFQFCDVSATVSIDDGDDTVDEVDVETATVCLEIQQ
The test is described as follows: Leishmania donovani Ubiquitin Activating Enzyme (LdE1). The class given is functional. As to conditions: 30 µM.

The target of test [3] is AMP-activated protein kinase, AMPK (Homo sapiens) (UniProt P54646+O43741+P54619+Q9UGJ0+Q9Y478+Q13131+Q9UGI9). The test is described as follows: AMP-dependent Kinase enzyme assay. An in vitro enzyme assay that detects ADP turnover that is directly proportional to AMPK activity. This uses naive AMPK that is activated during the assay with MK-8722. Conditions: 30 µM. The class given is functional.

Test [4] addresses Sialic acid-binding Ig-like lectin 9 (Homo sapiens) (UniProt Q9Y336). The test can be described thus: Hs-Siglec9 ALPHAscreen SOP 20170721. Conditions: 10 µM.
The subject of test [5] is Trypanosoma cruzi. The test is described as follows: Trypanosoma cruzi phosphomannomutase and mannose-1-phosphate guanylyltransferase assay. In kind it is functional. Conditions: 10 µM.
The target in test [6] is T2, Arginase-2, mitochondrial (Homo sapiens) (UniProt P78540).
T2 sequence (whole entry): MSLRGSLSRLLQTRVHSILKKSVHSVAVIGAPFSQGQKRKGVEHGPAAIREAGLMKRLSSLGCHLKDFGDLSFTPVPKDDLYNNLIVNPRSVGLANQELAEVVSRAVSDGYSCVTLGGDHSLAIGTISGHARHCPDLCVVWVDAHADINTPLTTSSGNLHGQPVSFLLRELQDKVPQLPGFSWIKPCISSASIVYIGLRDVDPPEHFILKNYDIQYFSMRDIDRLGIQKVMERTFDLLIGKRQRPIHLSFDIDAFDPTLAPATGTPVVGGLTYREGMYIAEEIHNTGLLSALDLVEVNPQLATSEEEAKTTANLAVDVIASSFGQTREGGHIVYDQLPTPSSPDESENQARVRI
The test can be described thus: in vitro enzyme assay to detect the production of urea directly proportional to the activity of Arginase II. Further: in the data most compounds retested in dose-response had high values. In kind it is functional. As to conditions: 33.3 µM.

For test [7], the target named is T3, Proteasome subunit beta (Trypanosoma cruzi) (UniProt O96673).
T3 sequence (whole entry): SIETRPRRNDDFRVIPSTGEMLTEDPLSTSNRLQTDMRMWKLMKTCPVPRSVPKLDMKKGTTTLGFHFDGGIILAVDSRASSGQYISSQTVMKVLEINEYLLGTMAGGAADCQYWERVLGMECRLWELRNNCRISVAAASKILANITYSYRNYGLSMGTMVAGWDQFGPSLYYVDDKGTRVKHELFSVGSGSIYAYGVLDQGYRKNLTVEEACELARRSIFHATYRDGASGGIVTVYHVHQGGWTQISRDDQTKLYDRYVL
The test is described as follows: Trypanosoma cruzi proteasome chymotrypsin-like activity (TcProtChymo) assay. Further: in the data most compounds retested in dose-response had high values. As to conditions: 9.37 µM. The class given is functional.

The species entered for test [8] is Homo sapiens. The test can be described thus: To identify inhibition of the IFN signalling (Jak-Stat) pathway via expression of an eGFP reporter gene under the control of an IFN-stimulated response element (ISRE) containing MxA promoter. In kind it is functional. As to conditions: 30 µM. A general note: In a reporter assay the amount or activity of a reporter protein is the signal.

The target in test [9] is T4, Tyrosyl-tRNA synthetase, putative (Trypanosoma cruzi (strain CL Brener)) (UniProt Q4DSP6).
T4 sequence (whole entry): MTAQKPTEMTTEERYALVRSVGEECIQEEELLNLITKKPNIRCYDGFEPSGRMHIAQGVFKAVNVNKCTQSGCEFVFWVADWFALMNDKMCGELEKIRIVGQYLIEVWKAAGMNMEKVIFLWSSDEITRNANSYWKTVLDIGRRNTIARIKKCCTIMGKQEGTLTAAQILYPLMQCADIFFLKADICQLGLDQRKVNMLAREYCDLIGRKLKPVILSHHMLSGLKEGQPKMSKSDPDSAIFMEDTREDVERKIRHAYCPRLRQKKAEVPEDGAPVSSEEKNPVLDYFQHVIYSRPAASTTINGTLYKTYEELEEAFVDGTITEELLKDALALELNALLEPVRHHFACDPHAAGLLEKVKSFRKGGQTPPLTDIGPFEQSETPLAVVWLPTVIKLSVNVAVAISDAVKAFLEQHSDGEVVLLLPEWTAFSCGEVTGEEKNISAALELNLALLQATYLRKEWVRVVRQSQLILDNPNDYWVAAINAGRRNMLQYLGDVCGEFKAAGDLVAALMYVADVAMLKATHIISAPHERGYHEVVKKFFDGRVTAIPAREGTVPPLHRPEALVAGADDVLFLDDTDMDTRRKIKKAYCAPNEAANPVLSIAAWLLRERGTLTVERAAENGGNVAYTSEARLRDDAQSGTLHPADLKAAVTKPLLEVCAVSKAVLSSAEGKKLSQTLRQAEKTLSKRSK
The test is described as follows: Trypanosoma cruzi tyrosyl tRNA synthetase (TcYRS) _High Tyrosine SOP. Further: in the data most compounds retested in dose-response had high values. Conditions: 30 µM. The class given is functional.

For test [10], the target named is T4, Tyrosyl-tRNA synthetase, putative (Trypanosoma cruzi (strain CL Brener)). The test can be described thus: Trypanosoma cruzi tyrosyl tRNA synthetase (TcYRS) SOP. In kind it is functional. As to conditions: 30 µM.
Test [11] addresses Chromo domain-containing protein 1 (Saccharomyces cerevisiae (strain ATCC 204508 / S288c) (Baker's yeast)) (UniProt P32657). The test is described as follows: ScCHD-1 Enzyme Inhibition Assay. Further: in the data most compounds retested in dose-response had high values. The class given is functional. As to conditions: 30 µM.

For some of these results: Entries with a potency or affinity are not part of this list.

Eleven compounds from ChEMBL document CHEMBL3988442, “University of Dundee, Small-Polar-MMV Screening Library” (2021) can be followed below.

Chain of Chromo domain-containing protein 1 (Saccharomyces cerevisiae (strain ATCC 204508 / S288c) (Baker's yeast)) (P32657 whole entry, the tested form may be a part): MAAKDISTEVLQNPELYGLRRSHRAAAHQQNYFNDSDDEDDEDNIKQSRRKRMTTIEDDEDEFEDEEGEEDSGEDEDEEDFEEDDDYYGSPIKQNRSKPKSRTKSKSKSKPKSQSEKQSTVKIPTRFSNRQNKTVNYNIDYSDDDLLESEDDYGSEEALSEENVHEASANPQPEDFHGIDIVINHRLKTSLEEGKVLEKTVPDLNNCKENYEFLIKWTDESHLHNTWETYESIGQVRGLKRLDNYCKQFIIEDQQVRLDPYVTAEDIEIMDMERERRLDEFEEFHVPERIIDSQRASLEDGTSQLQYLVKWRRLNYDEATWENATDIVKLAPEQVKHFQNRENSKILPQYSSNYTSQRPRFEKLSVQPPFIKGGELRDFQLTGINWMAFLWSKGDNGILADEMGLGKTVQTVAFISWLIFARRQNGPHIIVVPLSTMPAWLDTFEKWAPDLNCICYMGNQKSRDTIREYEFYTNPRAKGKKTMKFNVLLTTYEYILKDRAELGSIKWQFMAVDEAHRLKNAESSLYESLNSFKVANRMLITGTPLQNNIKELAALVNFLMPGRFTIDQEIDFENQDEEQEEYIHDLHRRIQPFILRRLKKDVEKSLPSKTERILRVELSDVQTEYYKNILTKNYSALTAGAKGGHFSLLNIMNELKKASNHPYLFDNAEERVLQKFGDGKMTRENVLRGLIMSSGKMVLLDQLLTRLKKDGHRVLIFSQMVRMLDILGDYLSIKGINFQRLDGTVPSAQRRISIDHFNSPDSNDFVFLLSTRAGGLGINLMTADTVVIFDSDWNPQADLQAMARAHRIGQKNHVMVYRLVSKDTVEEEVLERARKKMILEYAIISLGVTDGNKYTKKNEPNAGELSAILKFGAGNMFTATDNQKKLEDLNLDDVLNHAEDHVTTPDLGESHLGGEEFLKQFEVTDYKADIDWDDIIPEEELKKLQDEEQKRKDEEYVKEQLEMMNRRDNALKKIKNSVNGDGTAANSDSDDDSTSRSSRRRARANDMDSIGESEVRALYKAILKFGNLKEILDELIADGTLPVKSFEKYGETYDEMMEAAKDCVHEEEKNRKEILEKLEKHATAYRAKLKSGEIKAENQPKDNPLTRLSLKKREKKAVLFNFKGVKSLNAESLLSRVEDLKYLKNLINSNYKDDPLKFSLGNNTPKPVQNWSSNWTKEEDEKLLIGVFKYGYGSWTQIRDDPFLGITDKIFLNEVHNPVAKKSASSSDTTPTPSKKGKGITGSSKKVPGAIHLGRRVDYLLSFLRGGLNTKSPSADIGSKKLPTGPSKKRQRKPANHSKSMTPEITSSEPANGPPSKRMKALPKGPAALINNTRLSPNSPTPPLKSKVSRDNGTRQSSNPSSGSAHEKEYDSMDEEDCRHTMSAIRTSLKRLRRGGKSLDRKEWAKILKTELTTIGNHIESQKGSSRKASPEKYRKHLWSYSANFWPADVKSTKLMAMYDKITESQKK
Chain of Sialic acid-binding Ig-like lectin 9 (Homo sapiens) (Q9Y336 whole entry): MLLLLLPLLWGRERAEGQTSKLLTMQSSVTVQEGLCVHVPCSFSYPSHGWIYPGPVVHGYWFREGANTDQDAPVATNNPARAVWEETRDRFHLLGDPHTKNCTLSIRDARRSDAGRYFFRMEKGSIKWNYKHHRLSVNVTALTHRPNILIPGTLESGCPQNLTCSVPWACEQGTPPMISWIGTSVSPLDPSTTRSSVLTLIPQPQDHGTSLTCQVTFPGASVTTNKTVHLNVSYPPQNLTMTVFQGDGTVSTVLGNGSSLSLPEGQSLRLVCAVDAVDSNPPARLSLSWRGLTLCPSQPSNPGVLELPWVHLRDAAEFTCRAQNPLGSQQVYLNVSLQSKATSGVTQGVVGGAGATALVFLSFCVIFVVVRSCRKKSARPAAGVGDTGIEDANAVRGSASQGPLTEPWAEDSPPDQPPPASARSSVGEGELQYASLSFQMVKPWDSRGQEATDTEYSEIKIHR
Chain of Protein translocase subunit SecA (Escherichia coli (strain K12)) (P10408 whole entry): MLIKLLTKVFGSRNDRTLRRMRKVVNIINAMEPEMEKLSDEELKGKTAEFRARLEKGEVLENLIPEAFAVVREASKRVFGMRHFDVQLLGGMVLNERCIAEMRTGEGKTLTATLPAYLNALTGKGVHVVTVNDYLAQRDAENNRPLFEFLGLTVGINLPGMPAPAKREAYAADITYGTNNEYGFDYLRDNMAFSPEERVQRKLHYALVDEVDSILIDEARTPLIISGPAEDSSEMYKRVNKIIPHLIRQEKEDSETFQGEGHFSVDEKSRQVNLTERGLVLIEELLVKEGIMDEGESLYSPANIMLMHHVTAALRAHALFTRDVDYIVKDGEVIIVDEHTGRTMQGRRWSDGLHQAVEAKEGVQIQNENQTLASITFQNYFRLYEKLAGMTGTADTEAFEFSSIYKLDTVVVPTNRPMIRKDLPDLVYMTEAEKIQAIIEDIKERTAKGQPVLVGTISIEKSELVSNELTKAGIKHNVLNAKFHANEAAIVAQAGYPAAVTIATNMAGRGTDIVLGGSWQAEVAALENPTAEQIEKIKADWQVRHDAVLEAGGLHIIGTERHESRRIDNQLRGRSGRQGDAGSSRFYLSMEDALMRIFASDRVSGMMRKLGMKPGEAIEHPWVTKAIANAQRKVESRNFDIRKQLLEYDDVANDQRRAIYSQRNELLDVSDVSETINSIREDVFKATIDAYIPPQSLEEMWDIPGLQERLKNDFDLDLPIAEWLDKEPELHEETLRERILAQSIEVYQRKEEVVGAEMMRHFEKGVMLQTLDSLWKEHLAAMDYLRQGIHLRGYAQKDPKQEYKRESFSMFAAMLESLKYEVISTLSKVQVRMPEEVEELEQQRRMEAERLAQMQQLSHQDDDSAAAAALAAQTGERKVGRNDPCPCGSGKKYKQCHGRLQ

Take `CC(O)CN1CCC(CNCc2ccc(S(C)(=O)=O)cc2)CC1` (stereo unspecified): the Percent Effect in [1] is -2%; in test [2], 19.2%; in test [3] it was -8.77%; in [4], 13.4%; in test [5] it was 2.15%; in [6], 8.64%. For the same compound, the Percent Effect in test [7] was 24.5%; in test [8], 5.76%; in [9], 4.3%; in [10] it was 15%; in test [11] it was -7.9%.
Turning to `CC(C)(C)C(=O)N1CCCC1c1nc(O)cc(-c2ccccn2)n1` (stereo unspecified), the Percent Effect in test [1] was -5.78%; in test [2], 25.7%; in test [3], 5.44%; in test [4] it was 16.5%; in test [5], 3.36%; in [6], -1.62%. In addition, the Percent Effect is 11.9% in test [7]; 7.83% in [8]; 5.38% in test [9]; 24.7% in test [10]; -13.5% in test [11].
Consider `CNC(=O)c1cnc(/C=C/c2cc(OC)c(OC)c(OC)c2)s1`, for which the Percent Effect is -3.62% in [1]; 16.2% in test [2]; -4.03% in test [3]; 8.07% in test [4]; 1.56% in test [5]; 21.2% in test [6]. Besides, the Percent Effect was 16% in [7]; 40.4% in test [8]; 9.9% in test [9]; 18.3% in [10]; -13% in [11].
In the case of `c1nc2c(c(C3CC3)n1)CCN(Cc1ccc3c(c1)OCO3)CC2`, the Percent Effect in test [1] is -2.79%; in [2], -5.48%; in test [3], 3.53%; in test [4] it was 13.7%; in test [5], 4.37%; in [6] it was -0.399%. For the same compound, the Percent Effect in test [7] is 7.45%; in test [8], 8.17%; in test [9], 6.25%; in test [10], 1.24%; in test [11], -2.36%.
Regarding `CCc1ccc(CN(CCCn2ccnc2)Cc2ccc(C)s2)o1`, the Percent Effect in test [1] was -8.95%; in test [2] it was 1.35%; in [3], 1.91%; in test [4], 2.18%; in [5], -0.79%; in test [6], -3.94%. Also, the Percent Effect is 9.36% in test [7]; 38.5% in test [8]; 0% in test [9]; -6.49% in [10]; -8.71% in test [11].
Turning to `CN(Cc1cn2c(n1)CN(C1CCOC1)CC2)Cc1ccco1` (stereo unspecified), the Percent Effect in [1] was 0.0628%; in test [2], 5.33%; in test [3] it was 0.778%; in test [4] it was 1.26%; in [5], 5.99%; in [6], -58.2%. Moreover, the Percent Effect was 16.1% in test [7]; 15.2% in test [8]; 6.25% in [9]; 20% in test [10]; -10.2% in test [11].
Regarding `O=C(NCc1ccc(OCC2CC2)nc1)c1c(F)cccc1F`, the Percent Effect in test [1] is -0.518%; in test [2] it was 2.63%; in test [3], 4.21%; in test [4], -0.689%; in test [5], -5.16%; in test [6], -11.8%. Further, the Percent Effect was 15.1% in [7]; 11.7% in [8]; 3.19% in test [9]; 7.79% in [10]; -4.74% in test [11].
In the case of `CC(=O)N(C)CC(=O)Nc1cccc(N2CCN(CC3CC3)CC2)c1`, the Percent Effect is -6.27% in test [1]; 5.41% in [2]; -9.55% in [3]; 0.217% in [4]; -1.86% in [5]; -13.2% in [6]. For the same compound, the Percent Effect in test [7] turned out to be 1.46%; in [8] it was 4.97%; in [9], 3.23%; in test [10] it was 11.1%; in test [11] it was 0.0532%.
`Cc1cnn(CC2CCCN2Cc2nnsc2Cl)c1` (stereo unspecified): the Percent Effect in [1] was -4.93%; in test [2], 0%; in test [3] it was -0.946%; in test [4] it was -0.665%; in test [5], -3.68%; in test [6], -2.66%. The Percent Effect in [7] is 0.573%; in test [8] it was 28.5%; in [9] it was 2.46%; in [10] it was -3.8%; in test [11], 3.6%.
`Cc1cc(CNC(=O)C2CCCCN2C(=O)OC(C)(C)C)no1` (stereo unspecified): the Percent Effect in [1] was -4.46%; in test [2], 2.7%; in [3], -5.58%; in [4], 0.833%; in test [5], -2.83%; in test [6], 0.744%. In addition, the Percent Effect is 1.29% in test [7]; 4.89% in test [8]; 3.23% in [9]; 13.6% in test [10]; -3.75% in test [11].
For `COC(=O)C(c1cc(F)ccc1F)N(C)C(=O)c1cccnc1O` (stereo unspecified), the Percent Effect in [1] was -4.02%; in test [2], 6.33%; in test [3] it was 7.36%; in test [4] it was -2.25%; in test [5] it was -1.33%; in [6], 0.645%. The Percent Effect in test [7] was 10.3%; in [8], -7.9%; in test [9] it was 1.04%; in test [10], 12.7%; in test [11] it was -12.9%.
